# Assay results published in PubChem BioAssay AID1259311 (ICCB-Longwood Screening Facility, Harvard Medical School, 2017).
# Several values for one entry are separate records, joined by “and”; a condition that tells them apart may be missing. Equal values may be shown once. The whole screen tested about 330,000 compounds, of which about 1,100 (0.33%) were called active. No stated cut-off is given here; in the data, active means inhibition above about 85%; inactive means the rest. This excerpt belongs to a sample that is enriched for actives.
# Experiment: growth inhibition of S. aureus RN4220, primary screen, OD600 (AID 1259311);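 further: plate controls were untreated cells for no effect and reference antibiotic for full effect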
# Settings: OD600, 16 h, active compounds read high
row,Structure (SMILES),inhibition
1,C#Cc1ccc(C2C=C(C(=O)N3CCOCC3)OC(OCC)C2CCCO)cc1 (stereo unspecified),2.8% (inactive) and 5.16% (inactive)
2,O=S(=O)(NN=Cc1cccc(F)c1)c1ccccc1,29.9% (inactive)
3,N#Cc1ccc(CSc2ncccn2)cc1,3.27% (inactive)
4,COC(=O)C1=C(C)N(c2ccc(C)cc2)/C(=C/c2ccc(O)cc2)C1=O,84.9% (active)
5,CC(C)c1ccc2c(c1)c(SC(C)(C)C)c(CC(C)(C)C(=O)O)n2Cc1ccc(Cl)cc1,100% (active)
6,O=C(Nc1ccc2ccccc2c1)/C(=C/c1cccc(Br)c1)NC(=O)c1ccco1,0.361% (inactive)
7,O=C(Cn1cnc2ccccc21)NN=Cc1ccccn1,-0.52% (inactive)
8,CC1(C)CC(N2CCN(C(c3ccccc3)c3ccccc3)CC2)=CC(=[N+]2CCCCC2)C1,100% (active)
9,CCOC(=O)C1C2COc3ccc(Br)cc3C2N2C(=O)N(c3ccc(C(F)(F)F)cc3)C(=O)[C@@]12C (stereo partly specified),-6.79% (inactive)
10,COc1cc(NS(=O)(=O)c2ccc(NC(=O)c3ccc([N+](=O)[O-])cc3)cc2)ncn1,2.54% (inactive)
11,O=C(NN=Cc1cc(Cl)cc([N+](=O)[O-])c1O)c1cccc(S(=O)(=O)N2CCOCC2)c1,5.65% (inactive)
12,O=c1c2ccccc2nc(/C=C/c2ccc(F)cc2)n1-c1ccccc1O,97.2% (active)
13,COc1ccc(-c2csc3ncnc(N4CCN(S(=O)(=O)c5cccc(F)c5)CC4)c23)cc1,2.78% (inactive)
14,COC(=O)C1=C(c2ccc(C(C)=O)cc2)CC2CCC1N2C(=O)NCc1ccc(F)cc1 (stereo unspecified),1.41% (inactive)
15,Cc1cccc(-n2c(C)cc(C=NO)c2C)c1,-4.73% (inactive)
16,COc1ccc(CN2CCC(=O)N(C(CO)c3ccccc3)CC2)cc1OC (stereo unspecified),-2.15% (inactive)
17,S=c1[nH]nc(COc2ccccc2)n1N=C/C=C/c1ccccc1,7.1% (inactive)
18,COc1ccc2c(c1)OC(O)(C(F)(F)C(F)F)CC2=O (stereo unspecified),99.2% (active)
19,O=C(Cc1ccccc1)NNC1CC(=O)N(c2ccc(Br)cc2)C1=O (stereo unspecified),4.24% (inactive)
20,CCOC(=O)C1(CCOc2ccccc2)CCN(Cc2cc(OC)cc(OC)c2)CC1,1.85% (inactive)
21,C#CCOCCOCCOCCNc1nc(N2CCN(C(=O)C(Cc3cc4ccccc4[nH]3)n3cc(C(N)CC(C)C)nn3)CC2)nc(N2CCN(C(=O)C(Cc3ccc(O)cc3)n3cc(C(N)C(C)CC)nn3)CC2)n1 (stereo unspecified),-1.75% (inactive)
22,Cc1nn(Cc2ccc(F)cc2)c(Cl)c1C=NNC(=O)c1cccnc1,4.34% (inactive)

row,Structure (SMILES),inhibition
1,CCN1CC2C3C(=O)N(Cc4ccccc4)C(=O)C3[C@](C)(C1=O)N2C(=O)c1ccc(C)cc1 (stereo partly specified),3.51% (inactive)
2,CCCCCN1CC(O)=C(c2ccccc2)C1=N,7.74% (inactive)
3,O=C(NN=Cc1cc([N+](=O)[O-])ccc1O)C12CC3CC(CC(C3)C1)C2,63.4% (inactive)
4,COc1ccc(C=Nn2nnnc2N)c(OC)c1,2.12% (inactive)
5,O=C(Nc1ccccc1)Oc1cccc2cccnc12,94.9% (active)
6,N#CC1=C(SCc2ccc(C#N)cc2)N=C(N)C(c2nc(-c3ccccc3)cs2)C12CCCCC2 (stereo unspecified),98.3% (active)
7,C=C[C@]1(C)CC(OC(=O)CSCCN(CC)CC)[C@]2(C)C(C)CC[C@]3(CCC(=O)C32)C(C)C1O (stereo partly specified),101% (active)
8,Nc1nonc1-n1nnc(C(=O)NN=Cc2ccncc2)c1CN1CCCCC1,1.52% (inactive)
9,Cc1ccc(NCC(=O)NN=Cc2ccc([N+](=O)[O-])o2)cc1,7.24% (inactive)
10,O=C(NN=Cc1ccccc1)c1ccc(CN2C(=O)c3cccc4cccc2c34)cc1,0.745% (inactive)
11,O=C(NC(C(=O)NN=Cc1ccccn1)c1n[nH]c(=O)c2ccccc12)c1ccccc1 (stereo unspecified),0.248% (inactive)
12,Cc1ccc(NC(=O)CN2C(=O)SC(=Cc3cccn3-c3cccc(C(=O)O)c3)C2=O)cc1C,8.73% (inactive)
13,CCN(CC)S(=O)(=O)c1cccc(-c2n[nH]c(=S)n2N=Cc2ccc(OC)cc2)c1,15% (inactive)
14,COc1cccc(C=NNC(=O)CNC(=O)C2COc3ccccc3O2)c1O (stereo unspecified),2.29% (inactive)
15,CCOc1cccc(-c2c(C(=O)NN=Cc3ccc(C)o3)nnn2-c2nonc2N)c1,4.52% (inactive)
16,O=C(NOCc1ccccc1)c1cccc([N+](=O)[O-])c1,4.41% (inactive)
17,Cc1cc(Cl)ccc1OCCCC(=O)NN=Cc1cccc([N+](=O)[O-])c1,-5.47% (inactive)
18,CCN1/C(=C/c2ccc3ccc(C)cc3[n+]2CC)Sc2ccccc21,100% (active)
19,Cc1c(CN2CCC(CO)(CCOc3ccccc3)CC2)[nH]c2ccc(Cl)cc12,97.5% (active)
20,Cc1nc2cc(NC(=O)Nc3cccc(F)c3)ccc2n1C,2.6% (inactive)
21,CCCn1c(=O)c(C(=O)NN=Cc2ccc(F)cc2)c(O)c2ccccc21,101% (active)
22,CCOC(=O)C1=C(c2ccc(OC)cc2)C(=O)c2ccccc2C1=O,96.9% (active)

row,Structure (SMILES),inhibition
1,Cc1nnc(SCC2=C(C(=O)O)N3C(=O)C(NC(=O)Cn4nc(C)c(Cl)c4C)C3SC2)s1 (stereo unspecified),99.6% (active)
2,Cc1c(CCOC(=O)c2cc([N+](=O)[O-])ccc2Cl)sc[n+]1CCCCS(=O)(=O)[O-],-3.66% (inactive)
3,CC(=O)OCC(=O)C1CCC2C3CCC4CC(O)CC[C@]4(C)C3C(=O)C[C@]12C (stereo partly specified),2.69% (inactive)
4,NC(=O)N1CCCC1C(=O)Nc1ccc(Cl)c(Cl)c1 (stereo unspecified),0.288% (inactive)
5,OCc1ccc(OCCCOc2cccc3cccnc23)cc1,4.11% (inactive)
6,CCOC(=O)NN=C(C)/C=C/c1ccco1,-0.0294% (inactive)
7,Cc1ccc(N2C(=O)N3C(c4ccc(Br)cc4)C4C(=O)N(C(C)(C)C)C(=O)C4[C@]3(C)C2=O)cc1 (stereo partly specified),5.35% (inactive)
8,CC(C)(C)Cc1nnc(NC(=O)c2cc(-c3ccccc3)nc3ccccc23)s1,-1.74% (inactive)
9,COC(=O)[C@]1(C)NC(c2ccc(-c3cccc(Cl)c3)c(OC)c2)C2C(=O)N(C)C(=O)C21 (stereo partly specified),4.06% (inactive)
10,O=C(CSc1nc2ccccc2c(=O)n1-c1ccc(F)cc1)NC1CC1,-2.32% (inactive)
11,CN1CCc2c(sc(N=Cc3cc(Cl)ccc3O)c2C#N)C1,5.61% (inactive)
12,O=C(NN=Cc1ccc(F)cc1)c1ccc(F)cc1,4.01% (inactive)
13,C=CCn1c(CNc2ccccc2)nnc1SCC(=O)NN=Cc1ccccc1O,1.54% (inactive)
14,CC(NC(=O)c1nc[nH]c1C(=O)NCCCCCNC(=O)OC(C)(C)C)c1ccccc1 (stereo unspecified),8.53% (inactive) and 1.7% (inactive)
15,COc1ccc(C(CCN(Cc2ccc(OC)c(OC)c2)C(=O)CCl)c2ccccc2)cc1 (stereo unspecified),85.5% (active)
16,Cc1[nH]c2ccccc2c1C=NNC(=O)CNC(=O)c1cccs1,2.5% (inactive)
17,COc1cccc(C=NNc2cc(-n3nc(C)cc3-c3ccccc3)ncn2)c1O,99.8% (active)
18,COc1cc(C=NNC(=O)c2cccc([N+](=O)[O-])c2)ccc1O,-1.37% (inactive)
19,Cc1cc(C)n(C(=O)CCNC(=O)c2ccccc2Cl)n1,4.12% (inactive)
20,COC(=O)NN=C(C)c1ccc(Br)cc1,0.736% (inactive)
21,N#CC(=C(O)c1ccco1)c1ccccn1,2.69% (inactive)
22,CC(C)(C)NC(=O)C=NO,6.33% (inactive)

row,Structure (SMILES),inhibition
1,CCOc1ccc(Br)cc1C(=O)NN=Cc1c[nH]c2ccccc12,-6.23% (inactive)
2,CC1CN(C(C)CO)C(=O)c2cccc(NC(=O)c3ccc(-c4nccs4)cc3)c2OC1CN(C)C(=O)NC1CCCCC1 (stereo unspecified),4.31% (inactive)
3,Clc1ccc(NN=Cc2cccs2)nn1,4.84% (inactive)
4,CNC(=S)NN=C(C)c1ccc(C(C)(C)C)cc1,0.974% (inactive)
5,COc1cccc(-c2nnc(NC(=O)c3ccc(S(=O)(=O)N(CC(C)C)CC(C)C)cc3)o2)c1,99.9% (active)
6,Cc1cc(C(=O)NN=Cc2ccncc2)c(C)o1,-0.256% (inactive)
7,O=S(=O)(NN=Cc1ccc(OC2CSC2)cc1)c1ccccc1,2.43% (inactive)
8,CC(C)(C)C1C=C(C(=O)N2CCN(Cc3ccccc3)CC2)OC(OCc2ccc(CO)cc2)C1 (stereo unspecified),8.07% (inactive) and 4.07% (inactive)
9,CON=Cc1ccc(Sc2ccc(C)cc2)c([N+](=O)[O-])c1,-19% (inactive)
10,COc1cccc(C=NNc2ncnc3c2ncn3Cc2ccccc2)c1O,9.44% (inactive)
11,Cc1ccsc1C(=O)OCC(=O)c1cc(C)n(CC2CCCO2)c1C (stereo unspecified),2.84% (inactive)
12,Cc1ccc(NC(=S)Nc2ccc(F)cc2)cc1,-0.939% (inactive)
13,COc1ccc(CCNC(=O)C(Sc2ccccn2)c2ccccc2)cc1OC (stereo unspecified),4.13% (inactive)
14,CC(C)(C=NO)N(O)C=C1C=CC(=O)C=C1,1.68% (inactive)
15,Cc1ccc(OCC(=O)NCCCNC(=O)c2ccco2)cc1C,-1.59% (inactive)
16,O=C(O)CCC(=NNc1ncc(C(F)(F)F)cc1Cl)C(=O)O,4.71% (inactive)
17,Cc1cc(C(=O)NN=Cc2cc(Cl)cc([N+](=O)[O-])c2O)n[nH]1,7.38% (inactive)
18,O=C(O)c1ccc(NN=Cc2cc3ccccc3nc2Cl)cc1,-0.883% (inactive)
19,COc1ccccc1NC(=S)N1CCN(c2ccc(F)cc2)CC1,3.36% (inactive)
20,COC(=O)c1cc(OC)ccc1-c1ccc(OC)cc1,-2.37% (inactive)
